As usually defined, the AC50 is the concentration giving half of the maximal activity seen.

Screen size: about 16,000 compounds; about 5,700 (36%) were called active. Inconclusive results (about 24%) are left out. The list shows a part of the results. Values without a mark were called inactive. Calls come from the whole dose curve; as a rule, active = well fitted curve in the direction sought with a large enough effect; inconclusive = small, poorly fitted or top-dose-only effect, or effect the other way; inactive = no such curve, though single readings can be large or run the other way.
% is set by controls: 0 for no effect and ±100 for the full control effect.

The test deals with Cytochrome P450 1A2 (Homo sapiens) (UniProt P05177). Kind of test: Cytochrome panel assay with activity outcomes. The following applies: recombinant CYP, pro-luciferin dealkylation, luminescence, p450-cyp1a2; series mostly up to 57.1 µM; activity, negative = inhibition: at the top concentration.
Chain of Cytochrome P450 1A2 (Homo sapiens) (P05177 whole entry, looked up): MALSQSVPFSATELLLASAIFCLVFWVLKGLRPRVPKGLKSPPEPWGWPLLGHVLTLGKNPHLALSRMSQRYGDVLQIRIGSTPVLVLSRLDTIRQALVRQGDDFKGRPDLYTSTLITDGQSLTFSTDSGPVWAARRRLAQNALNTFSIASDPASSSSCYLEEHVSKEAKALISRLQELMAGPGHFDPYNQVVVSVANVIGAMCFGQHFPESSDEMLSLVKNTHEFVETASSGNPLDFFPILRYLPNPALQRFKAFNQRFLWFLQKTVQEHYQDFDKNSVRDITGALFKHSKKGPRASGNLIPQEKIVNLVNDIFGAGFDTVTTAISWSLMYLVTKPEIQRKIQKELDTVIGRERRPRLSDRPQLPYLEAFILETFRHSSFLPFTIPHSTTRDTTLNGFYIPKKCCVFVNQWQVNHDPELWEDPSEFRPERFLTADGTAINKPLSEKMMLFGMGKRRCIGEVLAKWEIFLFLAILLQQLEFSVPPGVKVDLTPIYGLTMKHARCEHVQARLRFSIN
With `COc1ccc(/C=C(\C#N)C(N)=O)c(OC)c1`, the AC50 is 1.58 µM (active).
For `Cc1ccccc1CS(=O)(=O)CCC(=O)NCCCN1CCN(c2ccccc2F)CC1`, the “activity, negative = inhibition” value is -19.6%.
As for `COc1ccc(CNc2ncnc3ccc(-c4ccccc4OC)cc23)c(OC)c1`, the concentration at half-maximal activity (AC50) is 3.16 µM (active).
For `NS(=O)(=O)c1ccc(NCc2nc3ccccc3[nH]2)cc1`, the activity, negative = inhibition is -18.8% [at 2.29 µM].
Still for that read-out and setting: for `O=C(O)C1CC2(C1)CC(C(=O)O)C2` (stereo unspecified) the value was -6.34% [at 2.29 µM].
For the compound `CC(C)CNC(=O)c1ccc(COc2ccc(Cl)cc2Cl)o1`, the AC50 was 14.1 µM (active).
Turning to `Cc1cnc(CNc2ncncc2-c2ccc(N(C)C)cc2)cn1`, the half-maximal activity concentration (AC50) was 3.16 µM (active).
Still for that read-out and setting: for `COc1ccc(Oc2c(Cl)cnn(-c3ccccc3)c2=O)cc1` the value was 7.08 µM (active).
For the compound `Nc1ncnc2c1ncn2[C@@H]1CCCO1`, the “activity, negative = inhibition” value is -6.04%.
On the same count and under the same terms, next, `O=C(Nc1cccc(F)c1)N1CC[C@@]2(CCCN(C(=O)c3cnccn3)C2)C1`: -11.2%.
As to `Cn1ccnc1SCC(=O)Nc1sccc1C#N`, the AC50 was 3.16 µM (active).
Same read-out and setting: next, `O=S(=O)(c1ccccc1)N1CCC2(CCCN(Cc3ccncc3)C2)CC1`: 12.6 µM (active).
Consider `CCn1ccc(C(=O)NC2C(=O)N3C(C(=O)O)=C(C)CSC23)n1` (stereo unspecified), for which the “activity, negative = inhibition” value is 10%.
As for `CC(Cc1ccccc1)C(=O)NCc1ccccn1` (stereo unspecified), the AC50 was 15.8 µM (active).
Turning to `NCC[C@H]1CCC[C@H](CCN)N1`, the “activity, negative = inhibition” value was -1.4%.
The same measure, in the same setting: next, `CCOC(=O)COc1c(OC)cc(Cl)cc1C1Nc2ccccc2C(=O)N1c1ccc(F)cc1` (stereo unspecified): -13.9%.
On to `CC(=O)NCCNc1cc(-c2ccccc2C)ncn1`, for which the concentration at half-maximal activity (AC50) was 15.8 µM (active).
As to `CC[C@H]1C2=C3C(CC[C@H]4C(OCc5ccc(F)cc5C(F)(F)F)OC[C@](C)([C@@H]34)N(C(=O)OC(C)(C)C)C2)C2COC(=O)OCC21` (stereo partly specified), the “activity, negative = inhibition” value is -14.8%.
With `O=C(O)c1nc2nc(Cl)c(Cl)nc2[nH]1`, the activity, negative = inhibition is -18.2% [at 11.4 µM].
Consider `Cc1cccc(NC(=O)CCSc2nc(C)cc(C)n2)c1`, for which the half-maximal activity concentration (AC50) is 14.1 µM (active).
Still for that read-out and setting: for `Nc1ccc(C(=O)N/N=C/c2ccccc2)cc1` the value was 25.1 µM (active).
As for `CCCC[C@@H]1C[C@H]1C(NC(=O)c1ccco1)c1ccc(-c2ccccc2)cc1` (stereo partly specified), the AC50 was 5.01 µM (active).
As for `CSc1ccc(CNc2ccc(Cl)cc2)cc1`, the concentration at half-maximal activity (AC50) is 10 µM (active).
On the same count and under the same terms, next, `COc1ccc(-c2cc(C(F)F)nc(-n3nc(C)cc3C)n2)cc1`: 1.78 µM (active); `N#Cc1cccc(-c2ccc3ncnc(NCc4ccccc4)c3c2)c1`: 0.1 µM (active).
Turning to `CC(SCc1cn2cc(Cl)ccc2n1)C(=O)O` (stereo unspecified), the “activity, negative = inhibition” value is -21.4%.
On to `COc1ccccc1NC(=S)NNC(=O)c1c(Cl)c(C)nn1C`, for which the “activity, negative = inhibition” value is -12.1%.
On the same count and under the same terms, for `CC1(C)[C@@H]2CC[C@]1(C)[C@@H](OC(=O)/C=C\c1ccccc1)C2` the value was -3.39% [at 2.29 µM].
For `O=[N+]([O-])c1cc(/C=N/O)ccc1SCc1ccccc1`, the AC50 was 0.891 µM (active).
Still for that read-out and setting: next, `Clc1ccccc1-c1nccc(NCc2ccccc2)n1`: 3.16 µM (active).
For `CC(C)(C)C(=O)OCc1cn(-c2ccc(Cl)cc2)nn1`, the concentration at half-maximal activity (AC50) was 0.708 µM (active).
`C[N+]1(CCCC[N+]2(C)CCCCCCC2)CCCCCCC1`: the activity, negative = inhibition is -10.4% [at 2.29 µM].
Same read-out and setting: next, `CC(C)=CCC/C(C)=C/CO/N=C1/C[C@@H](O)[C@@H](O)[C@@H]2[C@@H]3C(=O)N(Cc4ccc5c(c4)OCO5)C(=O)[C@H]3CC[C@@H]12`: -3.81% [at 11.4 µM].
The same measure, in the same setting: next, `C=CC[C@@H]1C=C[C@@H](O/N=C(/C)CCC(=O)OC[C@@H]2O[C@H](C#Cc3ccccc3)C=C[C@@H]2Oc2ccc(C)cc2)[C@@H](CO)O1`: 4% [at 11.4 µM].
Consider `Cc1sc2nc(C3CC3)nc(SCC(=O)N3CC(=O)Nc4ccccc43)c2c1C`, for which the AC50 was 6.31 µM (active).
On to `Nc1ccccc1S[C@@H](C[N+](=O)[O-])c1ccc2c(c1)OCO2`, for which the AC50 is 0.631 µM (active).
Turning to `O=C1C(C2=NC(C(=O)O)C3C(=O)N(c4ccc(Cl)cc4)C(=O)C23)=C(O)c2ccccc21` (stereo unspecified), the “activity, negative = inhibition” value is -5.96%.
Same read-out and setting: next, `Cc1cccc(OCCCC(=O)Nc2ccc(N3CCCCC3)cc2)c1`: -15.4%.
As for `COC(=O)c1[nH]c(C)c(/C(O)=C2\C(=O)C(=O)N(CCN(C)C)C2c2cccs2)c1C` (stereo unspecified), the “activity, negative = inhibition” value was -24.7%.
Take `O=C(O)C[C@H](Cc1ccccc1Cl)C(=O)O`: the “activity, negative = inhibition” value is -17.6% [at 11.4 µM].
Regarding `O=S(=O)(c1ccc(Cl)cc1)c1cnc(-c2cccnc2)nc1-c1ccccc1`, the “activity, negative = inhibition” value was -29.7%.
As to `Cc1ccnc(NS(=O)(=O)c2ccc(N=[N+]=[N-])cc2)n1`, the activity, negative = inhibition was -6.01% [at 11.4 µM].
With `O=C(N/N=C/c1ccco1)/C(=C/c1cccc([N+](=O)[O-])c1)NC(=O)c1ccccc1`, the “activity, negative = inhibition” value was 12.9%.
On the same count and under the same terms, for `O=C(c1ccc(CN2CCc3ccccc3C2)cc1)N1CCc2ccccc2C1` the value was -22.3%.
Turning to `C[N+](C)(C)CC[N+]1(C)Cc2c(Cl)c(Cl)c(Cl)c(Cl)c2C1`, the “activity, negative = inhibition” value was -15.9%.
For the compound `O=C(NNC(=O)c1cc(-c2ccc(Cl)c(Cl)c2)nc2ccccc12)Nc1ccccc1`, the AC50 is 3.55 µM (active).
In the case of `C/C(=N\NC(=O)CC1N=C(Cc2ccccc2)NNC1=O)c1ccc(Cl)cc1Cl` (stereo unspecified), the AC50 entry is “inactive”.
As for `O=C(c1ccncc1)N1CCC2(CC1)CCN(c1ccccc1)CC2`, the “activity, negative = inhibition” value was -23.6%.
Turning to `O=C1C2ON(c3ccccc3)C(c3ccncc3)C2C(=O)N1c1ccccc1` (stereo unspecified), the “activity, negative = inhibition” value is -24.3%.
Still for that read-out and setting: for `Cn1c2c(c(=O)n(C)c1=O)CN(CCN1CCNCC1)CN2` the value was -2.63%.
For the compound `COc1ccccc1-c1cc(-n2ccnc2)ncn1`, the half-maximal activity concentration (AC50) is 0.316 µM (active).
As to `Cn1c(=O)n2n(c1=O)[C@H]1[C@H](O)[C@H]3O[C@@H]3/C(=N/OC[C@@H](O)COCc3ccco3)[C@@H]1CC2`, the activity, negative = inhibition is 2.55% [at 11.4 µM].
Regarding `Cc1cc(C(=O)OC2CCOC2=O)c2ccccc2n1` (stereo unspecified), the AC50 is 2.82 µM (active).
On to `Nc1nc(-c2ccccc2)c(-c2ccccc2)s1`, for which the half-maximal activity concentration (AC50) is 2.82 µM (active).
With `COc1ccc(/C=N/NC(=O)CCCOc2ccc(Cl)cc2Cl)cc1[N+](=O)[O-]`, the concentration at half-maximal activity (AC50) is 1.26 µM (active).
Regarding `COc1ccccc1CN1CCCC2(CCN(S(C)(=O)=O)CC2)C1`, the “activity, negative = inhibition” value is -4.29%.
On the same count and under the same terms, for `O=c1c2ccccc2nc2n1C(CSc1ccc(F)cc1)CN2` (stereo unspecified) the value was 3.12%; for `CC(C)(C)N1C(=O)[C@H]2[C@H]3[C@H](O)[C@H](O)C/C(=N/OC[C@@H](O)COCc4ccco4)[C@H]3CC[C@@H]2C1=O`, -7.06% [at 11.4 µM]; for `Cc1cccc(Sc2c([N+](=O)[O-])ncn2C)n1`, 14.5%.
With `COc1ccc(/C=N/Nc2snc(SC)c2C#N)cc1OC`, the half-maximal activity concentration (AC50) is 0.708 µM (active).
`CC(C)(C)c1onc(OCP(=O)(O)O)c1C[C@@H](N)C(=O)O`: the “activity, negative = inhibition” value is -17.2%.
Same read-out and setting: next, `Cc1nc(SCC(=O)c2cc3ccccc3oc2=O)c(C#N)c(C)c1C(=O)Nc1ccccc1`: -7.52%; `CCCOc1ccc(Cn2c(C)nc([N+](=O)[O-])c2SCC(O)COC)cc1[N+](=O)[O-]` (stereo unspecified): -20.4%; `C#CCCCO/N=C1/C[C@@H](O)[C@@H](O)[C@@H]2[C@@H]3C(=O)N(Cc4ccccc4)C(=O)[C@H]3CC[C@H]12`: 0.662% [at 11.4 µM].
The same measure, in the same setting: next, `O=C(c1cc(C(F)(F)F)cc(C(F)(F)F)c1)N1CCC[C@@]2(CCN(c3ccncc3)C2)C1`: 5.24%; `C[C@H]1C[C@H]2[C@H]3CCC4=CC(=O)C=C[C@@]4(C)[C@]3(F)[C@H](O)C[C@]2(C)[C@@]1(O)C(=O)COP(=O)(O)O`: 2.48% [at 11.4 µM]; `C[C@H](Nc1ncnc2sc3c(c12)CCC3)C(=O)O`: -17.4%.
In the case of `Cc1ccccc1NC1=C(C(=O)c2ccccc2)N(C)S(=O)(=O)c2ccccc21`, the “activity, negative = inhibition” value is -7.47%.
As for `CCc1cc2c(=O)n(-c3ccccc3)c(=S)[nH]c2s1`, the “activity, negative = inhibition” value is -27.5%.
On to `O=C(c1cccc(F)c1)N1CCC2(CCN(Cc3nccs3)CC2)CC1`, for which the concentration at half-maximal activity (AC50) is 1.58 µM (active).
Take `CCOc1ccc(NC2=NCC(=O)N2Cc2cccs2)cc1`: the concentration at half-maximal activity (AC50) is 22.4 µM (active).
As for `COc1ccc(-n2c(=O)c(-c3ccc(Cl)cc3)nc3cnc(N4CCOCC4)nc32)cc1`, the AC50 is 15.8 µM (active).
Same read-out and setting: for `Cc1ccccc1Cn1nc(C)c(NC(=O)c2sc3ccccc3c2Cl)c1C` the value was 2.24 µM (active).
As for `CN(Cc1ccco1)c1ncnc2ccc(-c3ccc4c(c3)OCO4)cc12`, the concentration at half-maximal activity (AC50) is 0.501 µM (active).
In the case of `CCCN(/C=N/c1sc2c(c1C#N)CCCCC2)CCC`, the AC50 is 14.1 µM (active).
Consider `Cc1ccn2c(NC(=O)c3ccccc3)c(-c3cccs3)nc2c1`, for which the concentration at half-maximal activity (AC50) is 22.4 µM (active).
Turning to `Cc1nn(C)c(Cl)c1NC(=O)OCc1ccc(F)cc1`, the AC50 was 14.1 µM (active).
On to `CC(=O)N[C@@H](c1ccccc1)[C@]1(C)C[C@H]1[C@@H](C)C(=O)Nc1ccc2ccccc2c1`, for which the AC50 is 12.6 µM (active).
The same measure, in the same setting: for `COc1ccccc1CNc1cc(-c2ccoc2)ncn1` the value was 15.8 µM (active); for `c1ccc2cc(-c3csnn3)ccc2c1`, 0.112 µM (active); for `CCn1c(N)nc2ccccc21`, 25.1 µM (active).
Still for that read-out and setting: next, `O[C@@H](C1=C/C(=C\c2ccncc2)c2ccccc21)c1ccncc1`: 0.1 µM (active).
Turning to `CC(C)=CCC/C(C)=C/CO/N=C1/C[C@@H](O)[C@@H](O)[C@@H]2[C@H]3C(=O)N(c4ccc(F)cc4F)C(=O)[C@@H]3CC[C@@H]12`, the “activity, negative = inhibition” value is 8.54% [at 11.4 µM].
On to `Cc1cnc(CNc2ncncc2-c2cccc(C#N)c2)cn1`, for which the half-maximal activity concentration (AC50) was 12.6 µM (active).
For `O=C(O)C(Cc1ccccc1-c1ccccc1)C(=O)O`, the “activity, negative = inhibition” value was -6.71% [at 11.4 µM].
As to `COc1ccc(C(=O)Nc2nc3c(s2)Cc2cc(OC)ccc2-3)cc1`, the AC50 is 4.47 µM (active).
`O=C(O)COC(=O)Cc1ccccc1Nc1c(Cl)cccc1Cl`: the activity, negative = inhibition is 3.13% [at 25.6 µM].
Same read-out and setting: for `CCn1c(O)c(/C=N/N=C2CCCC2)c2ccc(C3=NNC(=O)CC3)cc21` the value was -21%; for `COc1ccc(C(=O)N2CCC3(CCN(Cc4ccncc4)CC3)CC2)cc1`, -15.5%.
Same read-out and setting: for `CC(C)Cc1nnc(NC(=O)c2ccc([N+](=O)[O-])cc2)s1` the value was -16.6%.
Regarding `CC(=O)N(NC(=O)c1ccccc1Cl)C1CC(=O)N(c2ccc(C)cc2)C1=O` (stereo unspecified), the “activity, negative = inhibition” value was 5.79%.
